Assay results reported in PubChem BioAssay AID1159580 (chemical genetic matrix, 2015).
The whole screen tested about 5,500 compounds, of which about 2,000 (36%) were called active. Inconclusive results (about 18%) are left out. Cut-off read from the data, not from the text of the source: active = normalized growth mostly below about 0.91 (no sharp cut-off); inconclusive = no clear call, values can overlap the other calls; inactive = mostly above about 0.92. The list shows a part of the results.

Experiment: chemical genetic growth profiling, strain panel (AID 1159580);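 note: tested at 20 µM; growth read once vehicle control cultures reached saturation at 30 °C; 1 = growth at the plate median or of vehicle wells; lower values mean less growth of the strain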
Conditions: growth OD

Measured: normalized growth

CC(=O)OCC(=O)[C@@]1(O)[C@H](OC(C)=O)CC2C3CCC4=CC(=O)C=C[C@]4(C)[C@@]3(F)[C@@H](O)C[C@@]21C (some centres not stated)
inactive: S. cerevisiae deletion strains, locus YJR066W, strain TOR1, hits give low values 0.935 | S. cerevisiae deletion strains, locus YKL009W, strain mrt4, hits give low values 0.993 | S. cerevisiae deletion strains, locus YKL068W, hits give low values 0.994 | S. cerevisiae deletion strains, locus YKL085W, strain MDH1 (second series), hits give low values 1 | S. cerevisiae deletion strains, locus YKL085W, strain MDH1, hits give low values 1 | S. cerevisiae deletion strains, locus YKL160W, strain elf1, hits give low values 1.02 | S. cerevisiae deletion strains, locus YKL190W, strain CNB1, hits give low values 0.996 | S. cerevisiae deletion strains, locus YKR001C, strain vps1, hits give low values 0.999 | S. cerevisiae deletion strains, locus YKR026C, strain gcn3, hits give low values 0.993 | S. cerevisiae deletion strains, locus YKR091W, strain srl3, hits give low values 0.986 | S. cerevisiae deletion strains, locus YLL001W, strain dnm1, hits give low values 1.03 | S. cerevisiae deletion strains, locus YLL026W, hits give low values 1 | S. cerevisiae deletion strains, locus YLL041C, strain sdh2, hits give low values 0.985 | S. cerevisiae deletion strains, locus YLR027C, strain aat2, hits give low values 1.01 | S. cerevisiae deletion strains, locus YLR039C, strain RIC1, hits give low values 0.995 | S. cerevisiae deletion strains, locus YLR058C, strain SHM2, hits give low values 0.98 | S. cerevisiae deletion strains, locus YLR102C, strain apc9, hits give low values 0.999 | S. cerevisiae deletion strains, locus YLR113W, strain HOG1, hits give low values 0.98 | S. cerevisiae deletion strains, locus YLR221C, strain rsa3, hits give low values 0.956 | S. cerevisiae deletion strains, locus YLR258W, strain gsy2, hits give low values 0.982 | S. cerevisiae deletion strains, locus YLR262C, strain YPT6 (second series), hits give low values 1.01 | S. cerevisiae deletion strains, locus YLR262C, strain YPT6, hits give low values 0.974 | S. cerevisiae deletion strains, locus YLR268W, strain sec22, hits give low values 1.06 | S. cerevisiae deletion strains, locus YLR320W, strain mms22, hits give low values 0.97 | S. cerevisiae deletion strains, locus YLR330W, strain CHS5, hits give low values 0.993 | S. cerevisiae deletion strains, locus YLR342W, strain FKS1 (second series), hits give low values 1.01 | S. cerevisiae deletion strains, locus YLR342W, strain FKS1, hits give low values 1.02 | S. cerevisiae deletion strains, locus YLR357W, strain rsc2, hits give low values 0.974 | S. cerevisiae deletion strains, locus YLR370C, strain arc18, hits give low values 0.99 | S. cerevisiae deletion strains, locus YLR371W, strain rom2, hits give low values 0.983 | S. cerevisiae deletion strains, locus YLR384C, strain iki3, hits give low values 0.996 | S. cerevisiae deletion strains, locus YLR418C, strain cdc73, hits give low values 1 | S. cerevisiae deletion strains, locus YML016C, strain PPZ1, hits give low values 0.996 | S. cerevisiae deletion strains, locus YML032C, strain rad52, hits give low values 1.01 | S. cerevisiae deletion strains, locus YML120C, strain ndi1, hits give low values 1 | S. cerevisiae deletion strains, locus YML124C, strain tub3, hits give low values 0.991 | S. cerevisiae deletion strains, locus YMR058W, strain fet3, hits give low values 0.991 | S. cerevisiae deletion strains, locus YMR078C, strain ctf18, hits give low values 0.987 | S. cerevisiae deletion strains, locus YMR125W, strain sto1, hits give low values 0.983 | S. cerevisiae deletion strains, locus YMR129W, hits give low values 0.967 | S. cerevisiae deletion strains, locus YMR205C, strain PFK2, hits give low values 1.02 | S. cerevisiae deletion strains, locus YMR223W, strain ubp8, hits give low values 0.98 | S. cerevisiae deletion strains, locus YMR231W, strain pep5, hits give low values 1 | S. cerevisiae deletion strains, locus YMR263W, strain SAP30, hits give low values 0.991 | S. cerevisiae deletion strains, locus YMR307W, strain GAS1, hits give low values 1 | S. cerevisiae deletion strains, locus YNL067W, strain RPL9B, hits give low values 0.998 | S. cerevisiae deletion strains, locus YNL071W, strain lat1, hits give low values 0.974 | S. cerevisiae deletion strains, locus YNL183C, strain NPR1, hits give low values 0.949 | S. cerevisiae deletion strains, locus YNL209W, strain ssb2, hits give low values 0.986 | S. cerevisiae deletion strains, locus YNL233W, strain BNI4, hits give low values 0.986 | S. cerevisiae deletion strains, locus YNL248C, strain rpa49, hits give low values 0.937 | S. cerevisiae deletion strains, locus YNL250W, strain rad50, hits give low values 0.985 | S. cerevisiae deletion strains, locus YNL271C, strain bni1, hits give low values 0.997 | S. cerevisiae deletion strains, locus YNL298W, strain CLA4, hits give low values 1 | S. cerevisiae deletion strains, locus YNL307C, strain MCK1, hits give low values 0.998 | S. cerevisiae deletion strains, locus YNL322C, strain KRE1 (second series), hits give low values 0.998 | S. cerevisiae deletion strains, locus YNR049C, strain mso1, hits give low values 0.979 | S. cerevisiae deletion strains, locus YNR052C, strain pop2, hits give low values 1 | S. cerevisiae deletion strains, locus YOL006C, strain TOP1, hits give low values 0.959 | S. cerevisiae deletion strains, locus YOL012C, strain htz1 1.14 | S. cerevisiae deletion strains, locus YOL147C, strain pex11, hits give low values 0.994 | S. cerevisiae deletion strains, locus YOR001W, strain rrp6, hits give low values 1 | S. cerevisiae deletion strains, locus YOR061W, strain CKA2, hits give low values 0.963 | S. cerevisiae deletion strains, locus YOR069W, strain VPS5, hits give low values 0.993 | S. cerevisiae deletion strains, locus YOR070C, strain gyp1, hits give low values 0.989 | S. cerevisiae deletion strains, locus YOR080W, strain dia2, hits give low values 0.997 | S. cerevisiae deletion strains, locus YOR083W, strain WHI5, hits give low values 1.01 | S. cerevisiae deletion strains, locus YOR106W, strain vam3, hits give low values 1.02 | S. cerevisiae deletion strains, locus YOR136W, strain idh2, hits give low values 0.981 | S. cerevisiae deletion strains, locus YOR144C, strain elg1, hits give low values 0.998 | S. cerevisiae deletion strains, locus YOR184W, strain ser1, hits give low values 0.986 | S. cerevisiae deletion strains, locus YOR231W, strain MKK1, hits give low values 0.982 | S. cerevisiae deletion strains, locus YOR265W, strain rbl2, hits give low values 0.982 | S. cerevisiae deletion strains, locus YOR270C, strain vph1, hits give low values 0.973 | S. cerevisiae deletion strains, locus YOR290C, strain snf2, hits give low values 0.952 | S. cerevisiae deletion strains, locus YOR316C, strain cot1, hits give low values 0.993 | S. cerevisiae deletion strains, locus YPL051W, strain arl3, hits give low values 1.01 | S. cerevisiae deletion strains, locus YPL078C, strain atp4, hits give low values 1.02 | S. cerevisiae deletion strains, locus YPL106C, strain sse1, hits give low values 0.982 | S. cerevisiae deletion strains, locus YPL240C, strain hsp82, hits give low values 1 | S. cerevisiae deletion strains, locus YPL256C, strain CLN2, hits give low values 0.969 | S. cerevisiae deletion strains, locus YPR119W, strain clb2, hits give low values 0.998 | S. cerevisiae deletion strains, locus YPR141C, strain kar3, hits give low values 0.982 | S. cerevisiae deletion strains, locus YPR163C, strain tif3, hits give low values 0.985 | S. cerevisiae deletion strains, locus YPR167C, strain met16, hits give low values 0.992 | S. cerevisiae deletion strains, strain wtn01, hits give low values 1 | S. cerevisiae strains, strain wild type, hits give low values 0.983
